Laboratory results reported in PubChem BioAssay AID2685 (National Center for Advancing Translational Sciences (NCATS), 2010).
The whole screen tested about 320,000 compounds, of which about 2,100 (0.66%) were called active. Not shown: some 53% with an inconclusive outcome. The call rests on the fitted dose curve; in most records, active means well fitted inhibition curve with a large enough effect in the signal ratio, with a control signal flat (not every such curve was filed as active); inconclusive means small, poorly fitted or top-dose-only effect, or effect the other way, or a change in a side signal; inactive means flat fitted curve, though single readings scatter; the % refers to the signal ratio. Many of the other results were omitted from the sample, so actives are more common in it than they were.
Potency means the concentration at half of the fitted maximal effect.

Assay: qHTS Assay for Lipid Storage Modulators in Drosophila S3 Cells;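 on cell number change: cells counted by Cell Tracker Red CMTPX staining in the red channel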; on lipid storage change, negative = inhibition: on the % scale 0 is the no-effect control and ±100 the full control effect
Details: BODIPY lipid droplet fluorescence, 18-24 h, cells fed with added oleic acid; cell number change: measured here: cell count max response; series mostly up to 46.1 µM; lipid storage change, negative = inhibition: at the top concentration
Method in brief: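 Drosophila S3 cells loaded with oleic acid (400 uM, as added) and compounds at several concentrations; lipid droplets imaged by 488-nm laser-scanning cytometry, 500–530 nm intensity and object ratio to cell channel. Percent activity normalized to 20 uM Triacsin C.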
With `COCCNC(=O)CSc1nnc(NC(=O)C2CC(=O)N(c3ccccc3OC)C2)s1` (centres undefined) the “lipid storage change, negative = inhibition” value was 10.5% (inactive) and the cell number change was 3.03%. In the case of `O=C(COC(=O)c1ccco1)c1ccc(S(=O)(=O)N2CCCCC2)cc1`, the “lipid storage change, negative = inhibition” value is reported as -15.9% (inactive) and the cell number change is reported as -13.5%. In the case of `COCCOC(=O)c1c(NC(=O)CN(C)c2ccccc2)sc(C(N)=O)c1C`, the “outcome” value is reported as “inactive”. In the case of `CCOC(=O)C1=C(COC(=O)/C=C/c2cc(OC)c(OC)c(OC)c2)NC(=O)NC1C` (centres undefined), the Potency is reported as 18.4 µM (active) and the cell number change is reported as 4.86%. For `O=C(CCN1CCOCC1)N1CCCC(Nc2ccc(F)cc2)C1` (centres undefined), the “outcome” value was “inactive”. For `O=C(CN1CCN(c2ccccn2)CC1)Nc1ccccc1`, the “outcome” value was “inactive” and the cell number change was 6.43%. In the case of `Cc1c(C(=O)N2CCN(S(=O)(=O)c3cc(F)ccc3F)CC2)oc2ccccc12`, the “lipid storage change, negative = inhibition” value is reported as 16.3% (inactive) and the cell number change is reported as -12.2%. For `CCCN1CCC(=NNc2ccc(S(N)(=O)=O)cc2[N+](=O)[O-])CC1`, the “lipid storage change, negative = inhibition” value was -4.49% (inactive) and the cell number change was -0.104%. With `COc1cccc(NS(=O)(=O)c2ccc3c(c2)N(C(C)=O)CCS3)c1` the “lipid storage change, negative = inhibition” value was -12.1% (inactive). For `COc1ccc(-n2c(=O)c3ccccc3n(CC(=O)NC3CCCCC3)c2=O)c(OC)c1`, the “lipid storage change, negative = inhibition” value was 21.5% (inactive). With `O=C(/C=C/c1cccc([N+](=O)[O-])c1)c1ccco1` the Potency was 4.11 µM (active) and the cell number change was -29.8%. For `CCOc1ccccc1CNC(=O)CCCn1ncn2c(cc3occc32)c1=O`, the Potency was 29.1 µM (active) and the cell number change was -5.42%. In the case of `COc1ccc(/C=C2\SC(=Nc3ccccc3OC)NC2=O)cc1`, the “lipid storage change, negative = inhibition” value is reported as 13% (inactive) and the cell number change is reported as -11.5%. With `N#Cc1ccc(-c2ccc(OCC(=O)Nc3cccnc3)cc2)cc1` the Potency was 13 µM (active) and the cell number change was -11.3%. For `CCOC(=O)COc1ccc(S(=O)(=O)NCc2ccncc2)cc1`, the “lipid storage change, negative = inhibition” value was -23.8% (inactive). For `CCc1nn(CC(=O)NCCCN(CC)c2cccc(C)c2)c(=O)c2cc3occc3n12`, the “lipid storage change, negative = inhibition” value was 8.48% (inactive) and the cell number change was -11.1%. In the case of `CC1CCCC(C)N1C(=O)Cn1cc(C#N)c2ccccc21` (centres undefined), the “lipid storage change, negative = inhibition” value is reported as 19.1% (inactive) and the cell number change is reported as 9.53%. With `CCCCC/C=C\C/C=C\C/C=C\C/C=C\CCCC(=O)O` the “lipid storage change, negative = inhibition” value was -8.8% (inactive) and the cell number change was -29.6%. With `CN1/C(=C\C(=O)Nc2ccc(F)cc2)C(C)(C)c2ccccc21` the “lipid storage change, negative = inhibition” value was -15.1% (inactive) and the cell number change was -24.5%. With `CCCS(=O)(=O)c1nc(S(=O)(=O)c2ccc(C)cc2)c(N2CC(C)OC(C)C2)s1` (centres undefined) the Potency was 18.4 µM (active) and the cell number change was -24.5%. For `CCC(C)c1ccccc1OCC(=O)NN1C(=O)c2ccccc2C1=O` (centres undefined), the “lipid storage change, negative = inhibition” value was 25.3% (inactive) and the cell number change was -0.73%. For `CCN(CC)CCNc1nc2c(c(=O)n(C)c(=O)n2C)n1C/C=C(/C)Cl`, the “lipid storage change, negative = inhibition” value was -2.52% (inactive) and the cell number change was -1.05%. With `Cc1cccc(OCCC(=O)OCC(=O)N2CCc3ccccc32)c1` the “lipid storage change, negative = inhibition” value was 0.68% (inactive) and the cell number change was 16.2%. In the case of `Cc1ccc(C(=O)NC2CCCCC2)cc1`, the “lipid storage change, negative = inhibition” value is reported as 19.6% (inactive) and the cell number change is reported as -6.85%. For `CCN(CC)CCN1C(=O)C2C(C(=O)Nc3ccc(C(C)C)cc3)C3C=CC2(O3)C1C(=O)NC1CCCCC1` (centres undefined), the “outcome” value was “inactive” and the cell number change was 1.35%. In the case of `CCN(CC)C(=O)c1sc2nc(-c3cccs3)cc(-c3ccc(Cl)cc3)c2c1N`, the Potency is reported as 20.6 µM (active) and the cell number change is reported as 23.2%. For `Cn1nnnc1SCCNCc1cc(Cl)ccc1OCc1ccccc1`, the Potency was 5.8 µM (active) and the cell number change was 3.31%. With `CCc1cc(=O)oc2c(C)c(OCC(=O)N3CC[C@@]4(O)CCCC[C@H]4C3)ccc12` the “lipid storage change, negative = inhibition” value was -24.5% (inactive) and the cell number change was 2.62%. With `O=C(Nc1ccc(C(F)(F)F)cc1)c1cccc(-n2cnnn2)c1` the “lipid storage change, negative = inhibition” value was 19% (inactive) and the cell number change was 8.84%. In the case of `CC(C)c1nnc(NC(=O)C2CCN(C(=O)Nc3ccc(Cl)cc3)CC2)s1`, the “lipid storage change, negative = inhibition” value is reported as 3.85% (inactive) and the cell number change is reported as 5.41%. In the case of `CCOC(=O)C(C)(C)N(Cc1ccc(Cl)cc1)S(=O)(=O)c1ccc(Cl)c([N+](=O)[O-])c1`, the “lipid storage change, negative = inhibition” value is reported as 15.5% (inactive) and the cell number change is reported as 5.39%. With `Cc1ccc(/C=C/C(=O)N(Cc2cccs2)C2CCS(=O)(=O)C2)cc1` (centres undefined) the “lipid storage change, negative = inhibition” value was 18.4% (inactive) and the cell number change was 11.3%. For `O=C(Nc1ccc2ccccc2c1)c1ccc2[nH]c(=O)c(=O)[nH]c2c1`, the “lipid storage change, negative = inhibition” value was -0.0479% (inactive) and the cell number change was -10.4%. In the case of `CCOc1cccc2cc(C(=O)N3CC(C)OC(C)C3)c(=O)oc12` (centres undefined), the “lipid storage change, negative = inhibition” value is reported as 0.754% (inactive) and the cell number change is reported as -8.03%. For `Cc1ccc(S(=O)(=O)N2CCCCC2CCNC(=O)C(=O)NC2CCCC2)cc1` (centres undefined), the Potency was 0.184 µM (active) and the cell number change was -16.3%. With `CCc1cc(C(=O)N2CCN(S(=O)(=O)c3ccc(Cl)cc3)CC2)sc1C` the Potency was 11.6 µM (active) and the cell number change was 6.97%. For `CCOc1cc(/C=C(\C#N)c2nc3ccccc3[nH]2)ccc1OC(C)C(=O)O` (centres undefined), the “outcome” value was “inactive” and the cell number change was 5.37%. For `Oc1ccc(C[C@H]2CNCCN2CC2(c3ccccc3)CC2)cc1`, the “lipid storage change, negative = inhibition” value was -18.7% (inactive) and the cell number change was 19.8%. For `O=C(CCNC(=O)c1ccccc1)Nc1nc2ccccc2s1`, the Potency was 3.66 µM (active) and the cell number change was 12%. With `CCOc1ccc(CCNC(=O)C2CCCN(S(=O)(=O)N3CCOCC3)C2)cc1OCC` (centres undefined) the “lipid storage change, negative = inhibition” value was -4.66% (inactive) and the cell number change was 0.288%. For `CSc1ccccc1OCc1cc(C(=O)N(C)CC2COCCO2)no1` (centres undefined), the “lipid storage change, negative = inhibition” value was -7.6% (inactive) and the cell number change was 5.77%. In the case of `CC(C)(O)CC[C@@H](O)[C@](C)(O)[C@H]1CC[C@@]2(O)C3=CC(=O)[C@@H]4C[C@@H](O)[C@@H](O)C[C@]4(C)C3CC[C@]12C` (some centres undefined), the “lipid storage change, negative = inhibition” value is reported as -9.22% (inactive) and the cell number change is reported as -13.6%. With `O=c1[nH]c(N2CCCCCC2)nc2ncn(Cc3ccccc3)c12` the “lipid storage change, negative = inhibition” value was -2.2% (inactive) and the cell number change was 7.21%. For `CC(=O)NCCNC(=O)c1ccc(-n2c(C)ccc2C)cc1`, the “lipid storage change, negative = inhibition” value was 6.73% (inactive) and the cell number change was -0.679%. In the case of `CC(C)NS(=O)(=O)c1ccc(CCC(=O)NCc2ccccn2)cc1`, the “lipid storage change, negative = inhibition” value is reported as 21.7% (inactive) and the cell number change is reported as 6.74%. In the case of `O=C(CN1CCN(S(=O)(=O)N2CCOCC2)CC1)Nc1cc(Cl)cc(Cl)c1`, the “outcome” value is reported as “inactive” and the cell number change is reported as 10%. For `Cc1cc(=O)oc2cc(OC(C)C(=O)NCCCn3ccnc3)ccc12` (centres undefined), the “outcome” value was “inactive” and the cell number change was 5.93%. In the case of `Cn1c(N)c(C(=O)COC(=O)COc2ccccc2C#N)c(=O)n(C)c1=O`, the “outcome” value is reported as “inactive”. In the case of `CCOC(=O)c1c[nH]c2c(C)cc(C)cc2c1=O`, the “outcome” value is reported as “inactive” and the cell number change is reported as -13.9%. With `COC(=O)c1cc(OC)c(OC)cc1NC(=S)N1CCN(c2ccccn2)CC1` the “lipid storage change, negative = inhibition” value was 5.07% (inactive) and the cell number change was -13.1%.
